TTR transcr act: TTR transcription activation, primary screen; SH-SY5Y TTR promoter Gaussia luciferase, luminescence; 100% = recombinant luciferase protein wells; activation, % at 16.7 µM; 92,000 compounds, 1.3% hits;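 active = activation above the mean of all tested compounds plus 3 SD, cut at about 9.5% in these data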;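 note: cells exposed to compounds for one day before reading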
HuH7 TTR inh: HuH7 TTR transcription inhibition, counter-screen; shares compounds with TTR transcr act; HuH7 TTR promoter-Gaussia luciferase reporter, luminescence; inhibition, % at 16.7 µM; 1,100 compounds, 4% hits; AID 1117279;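 active = average inhibition above the solvent-only control wells' mean plus 3 SD, cut at about 15% in these data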;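 note: inhibitors lower well luminescence so higher value means more inhibition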
TTR up confirm: confirmation of human transthyretin transcription activators | activation, % at 16.7 µM | SHSY5Y TTR promoter Gaussia luciferase, luminescence; 100% = purified Lucia enzyme wells, no cells | 1,100 tested, under 10 active | shares compounds with TTR transcr act;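 active = mean activation above a set limit taken from the earlier primary screen, cut at about 11% in these data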
Numbers stand for hits; i = inactive. The full list was thinned out, with hits kept by preference.

SMILES	TTR transcr act	others
COCCN(CC(=O)Nc1cccc(C)c1C)C(=O)Cc1cccs1	i
O=C(NCc1ccccc1)c1ccc(NC(=O)C2CCCO2)cc1 (centres undefined)	i
Cn1nnc(NC(=S)NC(=O)/C=C/c2ccco2)n1	i
O=S1(=O)CCOC[C@H](Cc2ccccc2)N1Cc1cccc(F)c1	i
COC(=O)c1sccc1NC(=O)Nc1cc(C)cc(C)c1	i
COc1cccc(N(C)C(=O)[C@@H](C)[C@@H](O)c2ccc(C(C)=O)cc2)c1	i
C#CCNC(=O)C[C@H]1C[C@@]2(C(=O)OC)C(=C[C@H](C(C)C)O[C@@H]2C2CC2)N(Cc2ccc3c(c2)OCO3)C1=O	i
CC(C)[C@H]1/C(=C/C2CC2)N2C(=O)C[C@H](c3cccc(C(F)(F)F)c3)N=C2N1Cc1ccc2c(c1)OCO2	i
CCOc1ccc(CCNC(=O)c2ccccn2)cc1OCC	i
C/C=C/c1cccc(-c2nc(C(=O)N3CCCCC3)cc3c2[C@H](CCO)N(C(=O)NC(C)C)C3)c1	i
COc1cccc(S(=O)(=O)N(C)C[C@@H]2OCc3cn(nn3)CCCC(=O)N([C@@H](C)CO)C[C@H]2C)c1	11.4	HuH7 TTR inh=i;TTR up confirm=i
CCCC(=O)OCC(=O)Nc1ccccc1Sc1ccccc1	11	HuH7 TTR inh=i;TTR up confirm=i
Cc1nonc1OC(C)CNCCNc1ccc([N+](=O)[O-])cc1 (centres undefined)	11	HuH7 TTR inh=i;TTR up confirm=i
CCCC1CCC2(CC1)CCC2OC(=S)NCc1cccc(F)c1 (centres undefined)	i
O=C(NCCc1ccccc1)OCc1cn(Cc2cccc(F)c2F)nn1	i
CC(C)CC(NC(=O)C(Cc1ccc(OCc2ccccc2)cc1)NC(=O)OC(C)(C)C)C(N)=O (centres undefined)	i
O=C(Nc1ccc(Cl)cc1)O[C@@H]1CC[C@@]23CCCN2C(=O)CCC[C@H]3C1	i
CCOc1ccccc1NC(=O)C1CCCN1S(=O)(=O)c1ccc2c(c1)C(C)(C)C(=O)N2C (centres undefined)	12	HuH7 TTR inh=i;TTR up confirm=i
Cc1onc(-c2ccccc2)c1C(=O)N/N=C/c1c(F)cccc1Cl	i
Cc1ccc(S(=O)(=O)N2[C@@H](c3ccccc3F)C(C(=O)O)=CC[C@H]2c2cccs2)cc1	13	HuH7 TTR inh=i;TTR up confirm=i
COc1ccc(C2CC(c3ccccc3)=NN2C(=O)CCC(=O)O)cc1 (centres undefined)	i
CCN(CCC(=O)Nc1cc(OC)ccc1OC)Cc1ccccc1	i
Cc1ccc(N2C(=O)[C@@H]3C(C(=O)CN4C(=O)c5ccccc5C4=O)=NN[C@@H]3C2=O)c(C)c1	i
CC(C)(C)c1cnnn1-c1ccc(NC(=O)c2ccc3c(c2)OCO3)cc1	i
CN(C)CC(CCC(CN(C)C)C(O)(c1ccccc1)c1ccccc1)C(O)(c1ccccc1)c1ccccc1 (centres undefined)	11	HuH7 TTR inh=53;TTR up confirm=i
SMILES	TTR transcr act	others
CCN(CC)S(=O)(=O)c1cc(NS(=O)(=O)c2cccc(C(=O)O)c2)ccc1C	11.3	HuH7 TTR inh=i;TTR up confirm=i
O=C(NNC(=O)c1cc(-c2ccc(Br)cc2)nc2ccccc12)c1csc(N2CCOCC2)n1	i
C/C=C\C=C/C(=O)Nc1cccc(C2=NOC3(C2)C[C@H](C(N)=O)N(C(=O)CC)C3)c1 (some centres undefined)	i
COc1ccc(S(=O)(=O)CCC(=O)N2CCN(c3ccc(F)cc3)CC2)cc1	10	HuH7 TTR inh=i;TTR up confirm=i
Cc1ccc(NCCC(=O)c2cccc([N+](=O)[O-])c2)c(C)c1	16	HuH7 TTR inh=i;TTR up confirm=i
O=C1OCc2ccc(NC(=O)c3c(F)cccc3Cl)cc21	i
C[C@H]1C2CC(OC(=O)Nc3cccc(F)c3)C(C2)[C@H]2CCCCN21 (some centres undefined)	i
Cc1ccc(N2CC(C)Cn3c2nc2c3c(=O)n(CC(=O)OCc3ccccc3)c(=O)n2C)cc1C (centres undefined)	i
O=C(c1cccc(F)c1)n1ccc2ccc(-c3ccc4ccn(Cc5ccccc5)c4c3)cc21	i
COC(=O)[C@]12C[C@H](CC(=O)N3CCC(c4ccccc4)CC3)C(=O)N(CCc3ccc(OC)c(OC)c3)C1=C[C@H](COCc1ccccc1)O[C@@H]2C	i
CCN(CC(=O)NC(C)C)Cc1nc2sc3c(c2c(=O)[nH]1)CCC3	13.0	HuH7 TTR inh=i;TTR up confirm=i
CCCC1CCC2(CC1)CCC2OC(=S)Nc1ccccc1 (centres undefined)	i
O=C(CCCc1ccccc1)NC1CCSC1=O (centres undefined)	i
O=C(Cc1ccc(F)cc1)N/N=C/c1ccccn1	i
O=C(OCC#CCSc1nnc(-c2ccc(Cl)cc2)o1)c1ccc(F)cc1	i
COC(=O)[C@]12C[C@H](CC(=O)NCCCCc3ccccc3)C(=O)N(Cc3ccccc3)C1=C[C@H](COCc1ccccc1)O[C@@H]2C	i
O=C1CCC[C@H]2C[C@H](NCc3ccc(F)cc3F)CC[C@]23CCCN13	i
Cc1ccccc1Nc1cccc2nonc12	18	HuH7 TTR inh=i;TTR up confirm=i
COc1cccc(OC)c1C(=O)OCC(=O)Nc1cccnc1Cl	i
O=C(COC(=O)CNC(=O)c1ccc([N+](=O)[O-])o1)Nc1ncc(C(F)(F)F)cc1Cl	i
COc1ccc(N(C(=O)CNC(=O)c2ccco2)C(C(=O)NC2CCCC2)c2ccncc2)cc1 (centres undefined)	i
O=C1CCN(Cc2ccccc2)C=C1c1ccc2ccccc2c1	10.4	HuH7 TTR inh=i;TTR up confirm=i
O=C(C1CCCCC1)N1C[C@H](n2cc(-c3ccc(F)cc3)nn2)[C@@H](O)C[C@@H]1c1ccccc1	13	HuH7 TTR inh=i;TTR up confirm=i
Cc1ccnc(SCc2cc(=O)c(OC(=O)c3ccc(C)c([N+](=O)[O-])c3)co2)n1	i
CCC(CO)Oc1cc(NCc2ccc(F)cc2)c2ncn(C(C)C)c2c1 (centres undefined)	i
SMILES	TTR transcr act	others
CC(C(=O)OCC(=O)NC1CCCC1)N1C(=O)c2ccccc2C1=O (centres undefined)	i
COc1cccc(NC(=O)NC2CCCCN(Cc3ccccc3C)C2=O)c1 (centres undefined)	i
COc1cc(C#N)ccc1OCC(=O)NCCC1=CCCCC1	i
CCCCOc1ncnc2c1[nH]c1ccc(OC)cc12	i
COc1ccc(C2CC(=O)C3=C(C2)Nc2ccccc2N(C(=O)CCC(=O)O)C3c2ccc(F)cc2)cc1 (centres undefined)	102	HuH7 TTR inh=i;TTR up confirm=i
CC(C)NC(=O)C1(C)CN(S(C)(=O)=O)CC(=O)N1Cc1cccc(C(F)(F)F)c1 (centres undefined)	i
O=C(Cc1cccs1)N/N=C/c1ccccn1	15.3	HuH7 TTR inh=i;TTR up confirm=i
O=C(COC(=O)c1ccc(CO)cc1)Nc1ccc2ccccc2c1	i
CC(CCN1C(N(C)C)=NC[C@@H]1C)c1ccccc1 (some centres undefined)	i
CCCCCC(=O)N1C[C@H](O)[C@@H](n2cc(C3CC3)nn2)C[C@@H]1c1ccc(Cl)cc1	i
O=C(CCc1ccccc1)N=C1SC2CS(=O)(=O)CC2N1c1cccc(F)c1 (centres undefined)	i
FC(F)(F)Oc1ccc(Cn2ccc3ccc(-c4ccc5ccn(Cc6ccc(OC(F)(F)F)cc6)c5c4)cc32)cc1	i
CCOCCCNC(=O)c1cc(C)nn1-c1ccccc1	i
C#CCOCCOCCOCCNc1nc(N2CCN(C(=O)[C@H](CCCN=C(N)N)n3cc(C(N)[C@@H](C)CC)nn3)CC2)nc(N2CCN(C(=O)[C@H](CCCCN)n3cc([C@@H](N)CC(N)=O)nn3)CC2)n1 (some centres undefined)	i
O=C(CCCCC(=O)OCC1CCCO1)OCC1CCCO1 (centres undefined)	i
CCn1c(=O)n2n(c1=O)[C@]1(C=C(C)C2)CN(Cc2ccc(OC)cc2OC)C(NC(=O)c2ccccc2)=N1	i
COC[C@@H]1CCCN1c1ccc2c(c1)OCCCN(C1CC1)S2(=O)=O	i
O=C(NNC(=O)c1cnccn1)c1ccc(Cl)cc1	i
COc1ccc(CN2CCN(S(=O)(=O)c3ccccc3)CC2)c(OC)c1	i
CCn1nc(C)c(CN2CCCC(C(=O)c3cccc(OC(C)C)c3)C2)c1C (centres undefined)	i

Screens (PubChem)
